In the library only some 0.41% were active in any assay of this set; here they are far more common.
GLA inh pH 4.5 – qHTS Assay for Inhibitors of Human alpha-Galactosidase at pH 4.5 | Alpha-galactosidase A (Homo sapiens), P06280 | 230,000 tested, under 10 active | purified enzyme, 4-MU-alpha-Gal fluorescence, pH 4.5 | activity change, negative = inhibition, % at 105 µM | AID 1467, 2008;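 note: 0% = full activity with enzyme and -100% = basal without enzyme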
Target sequence (P06280 whole entry, looked up): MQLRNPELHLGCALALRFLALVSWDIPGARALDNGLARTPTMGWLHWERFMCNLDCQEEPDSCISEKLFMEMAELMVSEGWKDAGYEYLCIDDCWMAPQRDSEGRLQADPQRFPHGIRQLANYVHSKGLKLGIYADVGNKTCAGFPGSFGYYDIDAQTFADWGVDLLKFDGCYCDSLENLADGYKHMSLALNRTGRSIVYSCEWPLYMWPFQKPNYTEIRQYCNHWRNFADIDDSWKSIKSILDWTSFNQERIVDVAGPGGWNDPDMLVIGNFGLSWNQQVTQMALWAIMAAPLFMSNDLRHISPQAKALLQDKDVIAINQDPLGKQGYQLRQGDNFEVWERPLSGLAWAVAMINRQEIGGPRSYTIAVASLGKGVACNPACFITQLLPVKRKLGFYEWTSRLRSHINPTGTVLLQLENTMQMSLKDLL
GAA glycogen – qHTS Assay for Inhibitors and Activators of Human alpha-Glucosidase Cleavage of Glycogen | Potency, µM (doses to about 76.4 µM), for inactives: top-dose activity change, negative = inhibition, most hits filed as inhibitors | recombinant GAA, glycogen substrate, Amplex Red glucose oxidase fluorescence | 0.38% of 300,000 active | Lysosomal alpha-glucosidase (Homo sapiens), P10253;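 note: potency is the fitted concentration of half-maximal effect; 0% = full enzyme reaction and -100% = no-enzyme basal signal; the screen sought inhibitors and activators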
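Recombinant enzyme (4 nM final) with compounds titrated up to 77 uM and bovine liver glycogen (30 ug) in citrate pH 5.0, 0.01% Tween-20, 37 C 40 min. Released glucose detected by Amplex Red/glucose oxidase (Ex 573/Em 610); AC50 from Hill fits.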
GLA spleen mod – qHTS Assay for Inhibitors and Activators of Human alpha-Galactosidase From Spleen Homogenate; Alpha-galactosidase A (Homo sapiens), P06280; human spleen homogenate, 4MU-alpha-Gal fluorescence, 40 min; Potency, µM (highest dose often 80 µM), for the others: at the highest dose activity change, negative = inhibition, hits mostly inhibitors; 0.008% of 240,000 active;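 note: potency is the fitted concentration of half-maximal effect; 0% = enzyme with vehicle and -100% = no enzyme basal signal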
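Inhibition or activation of alpha-galactosidase in human spleen homogenate is scored by 4-MU fluorescence after 40 min at 37C, pH 5.0, with 1 mM substrate. AC50s come from concentration-response fitted to the Hill equation.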
aGlu spleen mod – qHTS Assay for Inhibitors and Activators of Human alpha-Glucosidase From Spleen Homogenate; Lysosomal alpha-glucosidase (Homo sapiens), P10253; human spleen homogenate, 4-MU-alpha-glucoside fluorescence; Potency, µM (doses to about 79.9 µM), without a hit: at the highest dose activity change, negative = inhibition, hits mostly inhibitors; 0.006% of 240,000 active; AID 2112, 2009;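 note: potency is the fitted concentration of half-maximal effect; 0% = enzyme with vehicle and -100% = no enzyme basal signal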
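Enzyme source: human spleen homogenate, 1 ug/well. Buffer 50 mM citric acid/K phosphate pH 5.0, 0.01% Tween-20. 4-MU-alpha-glucoside 1 mM; 37 C x 40 min; NaOH/glycine stop; fluorescence.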
GAA inh – qHTS Assay for Inhibitors of Human alpha-Glucosidase as a Potential Chaperone Treatment of Pompe Disease; Potency, µM (titrated, usually from 76.9 µM), without a hit: top-dose activity change, negative = inhibition, hits mostly inhibitors; 0.005% of 200,000 active; Lysosomal alpha-glucosidase (Homo sapiens), P10253; purified human GAA, 4-MU-alpha-glucoside fluorescence;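 note: potency is the fitted concentration of half-maximal effect; plate controls were uninhibited enzyme wells for no effect and no-enzyme background for full effect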
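Human enzyme at 4 nM with 400 uM 4-methylumbelliferyl-alpha-D-pyranoside, citrate/phosphate buffer pH 5.0, 0.005% Tween-20, 20 min at room temperature. Compounds up to 77 uM. 4-MU fluorescence (Ex 365/Em 440) read after NaOH/glycine stop; AC50 from Hill fit.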
N370S GC mod – qHTS Assay for Inhibitors and Activators of N370S glucocerebrosidase as a Potential Chaperone Treatment of Gaucher Disease; Lysosomal acid glucosylceramidase (Homo sapiens), P04062; N370S GC spleen homogenate, 4MU-glucoside fluorescence; Potency, µM (highest dose often 59.4 µM), without a hit: at the highest dose activity change, negative = inhibition, hits mostly inhibitors; 0.092% of 330,000 active;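 note: potency is the fitted concentration of half-maximal effect; 0% = full enzyme activity and -100% = no enzyme basal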
An asterisk follows results filed as active; [ ] = remark or other dose. Calls come from the whole dose curve; as a rule, active = well fitted curve in the direction sought with a large enough effect; inconclusive = small, poorly fitted or top-dose-only effect, or another doubt; inactive = no such curve, though single readings can be large; an effect the other way counts as inactive or inconclusive.

For CCc1ccc(Nc2c([N+](=O)[O-])c(=O)oc3ccccc23)cc1 the results were GLA inh pH 4.5 -7, GAA glycogen -1%, GLA spleen mod 6%, aGlu spleen mod 10% and N370S GC mod -6%.
`COc1cccc(C(c2c(NC(=O)c3ccccc3)sc(C)c2C)N2CCN(C)CC2)c1` (stereo unspecified) gave GLA inh pH 4.5 1, GAA glycogen 3%, GLA spleen mod 4%, aGlu spleen mod 3%, GAA inh 5% and N370S GC mod 16µM*.
For COc1cc(/C=N/NC(=S)NCCN2CCOCC2)ccc1O the results were GLA inh pH 4.5 2, GAA glycogen 25µM*, GLA spleen mod 12%, aGlu spleen mod 0%, GAA inh 9% and N370S GC mod inconclusive.
`O=C1OCC2=C1C(c1ccc(F)cc1)Sc1ccccc1N2` (stereo unspecified) gave GLA inh pH 4.5 -4, GAA glycogen 3%, GLA spleen mod -1%, aGlu spleen mod -8%, GAA inh -8% and N370S GC mod 18µM*.
For C=CCN1c2ccccc2[C@]23C[C@@H](C(=O)OC)N(S(=O)(=O)CCCC)C2=NC(C(=O)OC)=C(C(=O)OC)[C@H]13 the results were GLA inh pH 4.5 0, GLA spleen mod 5%[17.5 µM], aGlu spleen mod -5%[17.4 µM] and N370S GC mod -10%[12.8 µM].
Cc1ccc(Nc2c(-c3ccsc3)nc3c(C)cccn23)cc1 was read as GAA glycogen 11µM*.
`COc1ccc(OC)c(N/C(C)=C/C(=O)c2ccncc2)c1` gave GAA glycogen -11%[76.3 µM] and N370S GC mod -1%.
Screening CCOC(=O)c1[nH]c2ccc(OC)cc2c1NC(=S)N1CCN(c2ccccc2OC)CC1 returned GLA inh pH 4.5 7, GAA glycogen 4µM*, GLA spleen mod 8%, aGlu spleen mod -7%, GAA inh 3% and N370S GC mod 5%.
Screening CN1CCC(=O)N(C(CSc2ccc(Br)cc2)c2ccccc2)CC1 (stereo unspecified) returned GLA spleen mod 0%, aGlu spleen mod -1% and N370S GC mod -15%.
`Cc1ccc(-c2nc3ncccn3c2Nc2ccccc2C)o1` gave GLA inh pH 4.5 -6, GAA glycogen inconclusive, GLA spleen mod -2%, aGlu spleen mod -4%, GAA inh -6% and N370S GC mod -11%.
Cc1cc(C(F)(F)F)nn1CC(=O)NNC(=S)Nc1ccc(Cl)cc1 was read as GLA inh pH 4.5 6, GAA glycogen -5%, GLA spleen mod 6%, aGlu spleen mod 1%, GAA inh -4% and N370S GC mod 1%.
Screening CCOC(=O)[C@H](Cc1ccc(O)cc1)NC(=O)c1ccccc1 returned GLA spleen mod 0%, aGlu spleen mod 1% and N370S GC mod -3%.
`NCCc1ccc(O)c(O)c1` gave GLA inh pH 4.5 2, GAA glycogen 2µM*, GLA spleen mod -1%, aGlu spleen mod 9%, GAA inh 6%[15.4 µM] and N370S GC mod 4%.
COc1ccc(OC)c(NC(=O)NC2(C(F)(F)F)Oc3ccccc3O2)c1 was read as GLA inh pH 4.5 3, GAA glycogen 35µM*, GLA spleen mod -4%, aGlu spleen mod 2%, GAA inh 0% and N370S GC mod 7%.
O=c1cc(-c2ccccc2)oc2c(O)c(O)ccc12 was read as GLA inh pH 4.5 -11, GLA spleen mod 22%, aGlu spleen mod 16% and N370S GC mod -12%.
C=CCc1cccc(/C=N/NC(=O)CN2CCN(Cc3ccccc3)CC2)c1O was read as GLA spleen mod 10%, aGlu spleen mod 2% and N370S GC mod -1%.
`c1ccc(COC[C@@H]2CO2)cc1` gave GLA spleen mod 10%, aGlu spleen mod 2% and N370S GC mod 8%.
For CCCCc1ccc(NC(=O)Nc2cccnc2)cc1 the results were GAA glycogen 5%[76.3 µM] and N370S GC mod 11µM*.
For CN(C)C1CCN(CCCOc2ccc(-c3ccc(C#N)cc3)cc2)C1 (stereo unspecified) the results were GLA spleen mod 8%, aGlu spleen mod -2% and N370S GC mod 4%.
CN1c2ccccc2C(C)(C)C12C=Cc1cc(O)ccc1O2 (stereo unspecified) was read as GLA inh pH 4.5 -20, GAA glycogen 12µM*, GLA spleen mod 5%, aGlu spleen mod -11%, GAA inh 0% and N370S GC mod 1%.
For COc1ccc(N2C(=O)CC(Nc3ccc(C)cc3)C2=O)cc1 (stereo unspecified) the results were GLA inh pH 4.5 0, GAA glycogen -18%, GLA spleen mod 2%, aGlu spleen mod -4%, GAA inh 1% and N370S GC mod 15%.
FC(F)(F)c1cccc(NC(=S)NNC(=S)Nc2cccc(C(F)(F)F)c2)c1 was read as GLA inh pH 4.5 -22, GAA glycogen 8.9µM*, GLA spleen mod 1%, aGlu spleen mod 2%, GAA inh -10% and N370S GC mod -14%.
`S=C(NCc1ccncc1)Nc1ccccc1` gave GLA inh pH 4.5 3, GAA glycogen 9%, GLA spleen mod 1%, aGlu spleen mod 3%, GAA inh 5% and N370S GC mod -4%.
